An excerpt weighted towards active compounds, which were near 9.9% of everything screened.
ALDH1A1 inh: ALDH1A1 (human) enzyme inhibition; P00352; Purified ALDH1A1, NADH fluorescence, propionaldehyde substrate; Potency, µM (series often up to 75.3 µM), for the others: top-dose activity, negative = inhibition, hits mostly inhibitors; 220,000 tested, 7.3% active;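 also: plate controls were no enzyme wells and a reference inhibitor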
Tau fibril FP: tau fibrillization inhibition (FP) | P10636 | K18 P301L tau heparin fibrillization, Alexa594 FP, 6 h | Potency, µM (titrated, usually from 57.7 µM), inactives show at the highest dose activity, negative = inhibition, actives largely listed as inhibitors | 280,000 tested, 0.39% active; active = well fitted curve in the direction sought with a large enough effect; inconclusive = small, poorly fitted or top-dose-only effect, or another doubt; inactive = no such curve, though single readings can be large; an effect the other way counts as inactive or inconclusive; also: nearly all actives have a fitted effect of over 55% in size
Target sequence (P10636 561-689 P618L limits assumed): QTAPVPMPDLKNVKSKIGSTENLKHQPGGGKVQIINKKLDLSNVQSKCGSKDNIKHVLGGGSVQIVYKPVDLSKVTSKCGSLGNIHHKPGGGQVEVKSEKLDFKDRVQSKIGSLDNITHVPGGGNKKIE
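Heparin (20 uM) drove fibril formation of recombinant tau K18 P301L, 15 uM unlabeled with 0.24 uM Alexa 594 label, for 6 hr at 37 C in 100 mM sodium acetate pH 7. Fluorescence polarization (555/632 nm) read 1 hr after 30 uM ThT.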
Tau fluor counter: counter-screen for tau fibril formation inhibitors; tau K18 P301L Alexa594 fluorescence, heparin fibrillization; Potency, µM (doses to about 57.7 µM), for inactives: top-dose activity change, negative = decrease; AID 1463; 280,000 tested, 0.93% active; active = well fitted curve in the direction sought with a large enough effect; inconclusive = small, poorly fitted or top-dose-only effect, or another doubt; inactive = no such curve, though single readings can be large; an effect the other way counts as inactive or inconclusive; also: nearly all actives have a fitted effect of over 55% in size
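Human tau K18 P301L (15 uM unlabeled, 0.24 uM Alexa 594-labeled) in 100 mM sodium acetate pH 7 with 20 uM heparin, 6 hr at 37 C. ThT 30 uM added, 1 hr ambient; Alexa 594 FP and total fluorescence read at 555/632 nm.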
Tau ThT inhib: blocks human tau fibril formation measured by thioflavin T | recombinant tau K18 P301L (four-repeat tau fragment), heparin-induced fibrillization, ThT fluorescence | Potency, µM (titrated, usually from 57.4 µM), without a hit: at the highest dose activity, negative = inhibition, usual class: inhibitors | 270,000 tested, 2.1% active | AID 1460; active = well fitted curve in the direction sought with a large enough effect; inconclusive = small, poorly fitted or top-dose-only effect, or another doubt; inactive = no such curve, though single readings can be large; an effect the other way counts as inactive or inconclusive; also: nearly all actives have a fitted effect of over 55% in size
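Recombinant human tau K18 fragment […] carrying P301L, 15 uM unlabeled plus 0.24 uM Alexa 594-labeled, was fibrillized with 20 uM heparin in 100 mM sodium acetate pH 7 for 6 hr at 37 C; 30 uM ThT fluorescence read after 1 hr.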
HPGD block: blocks human HPGD enzyme activity | purified HPGD, NADH fluorescence kinetic, PGE2 substrate | P15428 | Potency, µM, inactives show top-dose activity change, negative = inhibition, most hits filed as inhibitors | 150,000 tested, 4.3% active
Target sequence (P15428 whole entry, looked up): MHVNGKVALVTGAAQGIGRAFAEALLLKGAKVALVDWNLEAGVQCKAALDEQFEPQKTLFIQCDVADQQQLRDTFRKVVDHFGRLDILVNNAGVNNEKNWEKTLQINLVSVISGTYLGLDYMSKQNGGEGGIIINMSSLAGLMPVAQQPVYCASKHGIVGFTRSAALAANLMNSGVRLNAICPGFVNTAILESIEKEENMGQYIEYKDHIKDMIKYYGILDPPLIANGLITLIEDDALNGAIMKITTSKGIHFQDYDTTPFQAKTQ
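NADH formation kinetics: reaction with 30 uM PGE2 and 1 mM NAD+ (final), 20 nM enzyme, Tris-HCl pH 8 with Tween 20, after 15 min compound preincubation at room temperature. Fluorescence change, last versus first of five reads.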
JMJD2E inh: inhibitors of human JMJD2E histone demethylase; JMJD2E catalytic domain, FDH-coupled NADH fluorescence (FDH is formaldehyde dehydrogenase); Potency, µM (top dose mostly 57.1 µM), inactives show top-dose activity change, negative = inhibition, most hits filed as inhibitors; 230,000 tested, 1.6% active;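 also: 0% = wells with enzyme and -100% = buffer wells without enzyme; nearly all actives have a fitted effect of over 50% in size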
Target sequence (B2RXH2 1-337 limits assumed): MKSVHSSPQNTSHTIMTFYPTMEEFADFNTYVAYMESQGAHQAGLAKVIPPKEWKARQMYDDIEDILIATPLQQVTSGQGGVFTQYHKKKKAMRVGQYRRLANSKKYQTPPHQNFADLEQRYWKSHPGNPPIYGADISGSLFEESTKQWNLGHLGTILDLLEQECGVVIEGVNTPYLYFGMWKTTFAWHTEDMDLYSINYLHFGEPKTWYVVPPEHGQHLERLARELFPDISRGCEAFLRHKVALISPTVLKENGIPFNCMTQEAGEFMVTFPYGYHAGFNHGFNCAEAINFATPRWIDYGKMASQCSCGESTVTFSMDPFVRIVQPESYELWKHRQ
* marks the source's active call; other numbers are inactive results; ? = inconclusive; · = no result given; ! = repeats disagree; [ ] = remark or other dose. Unless noted, calls follow the shape of the dose curve; as a rule, active = well fitted inhibition curve with a large enough effect (not every such curve was filed as active); inconclusive = small, poorly fitted or top-dose-only effect, or another doubt; inactive = no such curve, though single readings can be large or run the other way. Unless noted, % is scaled to controls: 0 for no effect and ±100 for the full control effect; potency is read from the fitted curve at half-maximal effect.

SMILES | ALDH1A1 inh | Tau fibril FP | Tau fluor counter | Tau ThT inhib | HPGD block | JMJD2E inh
CCSS(=O)(=O)c1cccc2cccnc12 | · | ? | 10% | ? | · | 3.2µM*
CC(C)(C)OC(=O)N[C@@H](Cc1ccccc1)c1nnc(SCC(N)=O)o1 | · | -1% | -8% | -9% | · | -4%
O=C(CN1CCN(c2ccccc2O)CC1)Nc1ccc([N+](=O)[O-])cc1Br | ? | 7% | ? | -15% | · | -12%
Cc1cc(C)n(/N=C/c2c[nH]c3ccccc23)c(=O)c1 | -12% | 1% | -9% | -10% | ? | 5%
COc1ccc(C2NC(=O)NC(O)(C(F)(F)F)C2C(=O)c2ccc(F)cc2)cc1 (stereo unspecified) | ? | 2% | 5% | -6% | -1% | -6%
C/C(=N\NC(=O)c1csc(C)c1C)c1ccc(C)s1 | 3% | 1% | 10% | ? | 14µM* | 3%
CCOc1ccc(S(=O)(=O)NCCC(=O)OCC(=O)N2CC(=O)Nc3ccccc32)cc1 | ? | -1% | -2% | -1% | · | 14%
O=C(COC(=O)c1cnc(Cl)c(Cl)c1)NCc1ccc2c(c1)OCO2 | 2.2µM* | -4% | -5% | -3% | -3% | 11%
Cc1cc(C)nc(NS(=O)(=O)c2ccc(NC(=O)c3ccc4c(c3)OCO4)cc2)n1 | 25µM* | -6% | 0% | -14% | ? | -3%
O=C(Cc1cc(=O)[nH][nH]1)N/N=C/c1c(F)cccc1Cl | 3% | ? | -17% | ? | · | 7%
O=C1c2ccccc2C(=O)N1CCn1c(=O)oc2ccccc21 | 0% | -9% | -9% | -18% | -7% | 2%
O=C(Nc1nccs1)c1ccc(COc2ccc(F)cc2)o1 | ? | -4% | -9% | -10% | 14µM* | -6%
Cc1c(-n2cc(C(=O)O)c(=O)c3cc(F)c(N4CCCC(O)C4)c(F)c32)c(=O)n(-c2ccccc2)n1C (stereo unspecified) | ? | 3% | -1% | -6% | · | ?
CCCN1C(=O)C(O)(CC(=O)c2ccc(C(C)C)cc2)c2ccccc21 (stereo unspecified) | · | 6% | -6% | 3% | · | ·
CC(C)OC(=O)CC12CN3CN(C1)CC(CC(=O)OC(C)C)(C3)C2=O | 2.5µM* | 3% | -10% | -13% | -1% | -12%
CCCNC(=O)C(=O)NCCC1=CCCCC1 | 6% | 1% | 3% | 4% | -2% | 1%
COc1ccccc1-c1cc(N)n(S(=O)(=O)c2cccc3nsnc23)n1 | · | 9% | -19% | · | · | 2%
O=C(Nc1ccc2nc(-c3ccco3)c(-c3ccco3)nc2c1)N1CCN(c2ccccn2)CC1 | 8% | 1% | 6% | 12% | ? | 5%
CC1CCCCN1C(=O)CSc1ccc(-c2ccc(F)cc2)nn1 (stereo unspecified) | ? | 9% | -1% | -9% | 22µM* | 6%
CCOc1cc(/C=C(\C#N)C(N)=O)ccc1OS(=O)(=O)c1ccccc1 | 13µM* | 7% | 1% | -2% | -24% | -1%
CCOC(=O)c1c(/N=C/N(C)C)sc(/C=N/Nc2ccccc2)c1-c1ccccc1Cl | 13µM* | 17% | ? | ? | · | ?
COc1ccc(O[C@H]2C=C[C@@H](c3ccccc3)O[C@H]2COC(=O)CC/C(C)=N\O[C@@H](C)c2cc(-c3c(C)cc(C)cc3C)no2)cc1 | 9%[13.5 µM] | -1%[11.6 µM] | -6%[11.6 µM] | -8%[11.5 µM] | · | ·
Cc1cccc(N2CCN(c3ccc4cc(S(=O)(=O)N5CCC(C)CC5)ccc4n3)CC2)c1C | · | -3% | 4% | 4% | · | ·
CC(=O)NCCc1c(Cc2ccccc2)[nH]c2ccccc12 | 2% | 1% | -10% | 0% | 14µM* | 7%
COc1ccc(CN2CC(=O)N(c3ccc(C)c(C)c3)C2=S)cc1OC | 5% | -13% | -12% | -4% | · | -1%
SMILES | ALDH1A1 inh | Tau fibril FP | Tau fluor counter | Tau ThT inhib | HPGD block | JMJD2E inh
Cc1ccc(OCCn2c(=O)n(C)c3ccccc32)cc1 | ? | 0% | -14% | -9% | · | -2%
C/C=C\C=C/C(=O)Nc1cccc(C2=NOC3(C2)C[C@@H](C(N)=O)N(C(=O)/C=C/C=C\C)C3)c1 (stereo partly specified) | · | ? | -9% | 25µM* | · | ?
COc1cc(/C=N/Nc2ncc(C(F)(F)F)cc2Cl)cc(OC)c1O | -24% | -1% | ? | ? | 14µM* | ?
Cn1c(SCC(=O)c2ccc(-c3ccccc3)cc2)nnc1-c1ccco1 | 10µM* | 1% | -6% | ? | -22% | -1%
COC(=O)/C=C\c1cc(O)ccc1O | ? | 0% | -27% | ? | 2.2µM* | 32µM*
O=C(Nc1ccc(Cl)c(Cl)c1)OCc1cccnc1 | ? | 14µM* | ? | 18% | -10% | 4%
Cc1cc(=O)[nH]c(-c2cccnc2)n1 | 4% | -13% | -11% | -4% | · | 3%
N#C/C(=C\c1cccc(NC(=O)c2ccccc2Cl)c1)C(=O)NCCc1ccccc1 | 25µM* | -13% | -21% | -19% | ? | ?
CCOc1cc(C2C(C(=O)OC)=C(C)NC3=C2C(=O)c2ccccc23)c(Br)cc1O (stereo unspecified) | · | 11% | 14µM*[quencher] | 5µM* | · | ·
O=C(N/N=C\c1ccccc1O)c1ccccc1O | 9% | -5% | -15% | -4% | ? | 5µM*
COc1ccc(-c2csc(Nc3ccc(C)cn3)n2)cc1OC | 5% | 11% | ? | 13µM* | · | -28%
CC/C(C)=N/O | 15% | · | · | · | -3% | ·
CC(CC(=O)O)CC(=O)Nc1ccc(Br)cc1 (stereo unspecified) | · | -1% | -3% | -4% | · | -1%
Nc1c(C(=O)NCc2ccccc2)nnn1Cc1cccc(Br)c1 | · | -12% | -16% | -3% | · | ·
CCc1cccc(CC)c1NC(=O)CSc1nc2ccc(N3C(=O)C4C5C=CC(C5)C4C3=O)cc2s1 (stereo unspecified) | ? | -11% | -24% | ? | 8.9µM* | 2%
O=C(Cc1noc2ccccc12)NNC(=S)Nc1ccc(Cl)cc1 | 25µM* | 6% | -8% | -4% | · | ?
CC(=O)c1ccc(NC(=O)C2(c3ccccc3)CCOCC2)cc1 | 15% | -5% | -11% | ? | -17% | 9%
CN(C)/C=N/c1cnc(C(=O)c2ccc(Cl)cc2)n1C | -1% | -5% | -15% | ? | 16µM* | 0%

Assay outcomes from PubChem.
